ChEMBL document CHEMBL3988442, “University of Dundee, Small-Polar-MMV Screening Library” (2021)
The campaign covered roughly 48,000 compounds. About 13,000 (27%) showed an effect of 50% or more. Some of the results follow.

Test system: Wolbachia pipientis
Test: Anti-Wolbachia Cell-Based Screen
Type: functional
Parameters: scale not given: in the data most compounds retested in dose-response had high values
Settings: 5 µM

Row | SMILES | Percent Effect
1 | Cc1cnn(C2CN(Cc3nnc(C4CC4)o3)C2)c1 | 1.311%
2 | CC(C)CC(C)NC1CCN(c2cccc(-c3cscn3)c2)CC1 (stereo not drawn) | -3.86%
3 | O=C(O)C(F)(F)F.O=C1CC2(CCCCN2C(=O)Cc2ccccc2)CN1c1cccnc1 (stereo not drawn) | -0.631%
4 | CCN(CC)CCCNc1nccc(-c2cn(C)nc2C)n1 | -2.773%
5 | Cn1ccnc1C(=O)N1CCC2(CCN2CC2CC2)C1.O=C(O)C(F)(F)F (stereo not drawn) | -29.26%
6 | Cn1ccnc1CN1CCC2(CC1)CCN(c1cncnc1)C2=O.O=C(O)C(F)(F)F | -20.08%
7 | Cc1ccc(CC2COCCN(Cc3ccccc3)C2)nc1 (stereo not drawn) | 76.14%
8 | CN1CCC(Cc2cc(N(C)C)ncn2)C1 (stereo not drawn) | 110.8%
9 | O=C(Cc1ccsc1)N1CCc2ccc(=O)n(CC3CC3)c2CC1 | -8.117%
10 | COCCn1ccc(NC(=O)Nc2ccccn2)n1 | 7.746%
11 | O=C(NC1CCS(=O)(=O)c2ccccc21)c1cccs1 (stereo not drawn) | 3.993%
12 | CCC1CCCCN1C(=O)Cn1cnc(C#N)n1 (stereo not drawn) | -4.598%
13 | O=C(Nc1nncs1)N(Cc1cccc(F)c1)C1CC1 | -1.833%
14 | CNC(=O)c1n[nH]c2c1C(c1cccc3nsnc13)CC(=O)N2 (stereo not drawn) | 1.687%
15 | Cc1noc(Cl)c1CCC(=O)N1CCC(CC(N)=O)CC1 | -2.795%
16 | O=C(Cc1ccccn1)N1CCC2(CC1)CN(CC1CC1)C(=O)CO2.O=C(O)C(F)(F)F | 15%
17 | Cc1ccc(N2CCc3c(CN(C)Cc4ccco4)cncc3C2)nn1.Cl.Cl | 99%
18 | c1cc(CCn2ccc(NC3CCSCC3)n2)ccn1 | 6.041%
19 | COC(=O)c1ccc(Cl)c(CN(C)Cc2ncnn2C)c1 | -12.36%
20 | CCCNC(=O)c1sc(Nc2ccc(Cl)cn2)nc1C | 11.67%
21 | CN1CCN(c2nc(-c3cnn(C)c3)cs2)CC1 | 4.898%
22 | CCO[C@@H]1CCN(c2ccc(C)nn2)[C@@H]1Cc1cnn(C)c1 | 109.6%
23 | O=C1CCC(=O)N1c1nn(Cc2ccccc2)cc1Cl | 98.19%
24 | CC(=O)N1CCC(n2ccc(-c3cnc(N4CCOCC4)nc3)n2)CC1 | 94.2%
25 | CN1CC2(CCCN(c3cc(N4CCCCC4)ncn3)C2)OC1=O (stereo not drawn) | -3.477%
26 | O=S(=O)(NCCc1ccccc1F)N1CCOCC1 | 104.5%

Row | SMILES | Percent Effect
27 | Cc1cccc(CCC(=O)N2CCCC(c3cc(C(N)=O)[nH]n3)C2)c1 (stereo not drawn) | 2.373%
28 | CC(C)(O)CN1CC(C)(C)CN(C(=O)CCc2ccccc2)CC1=O | 88.99%
29 | Cl.O=C1NCCCCC1NCc1csc(-c2ccc(F)cc2)n1 (stereo not drawn) | -5.681%
30 | CC(C(=O)NCCCN1CCCCCC1=O)n1cncn1 (stereo not drawn) | -4.192%
31 | CC(C)c1ncc2c(n1)CN(Cc1cccc(C#N)c1)CC2 | -1.681%
32 | CCN1CCCC1Cn1ccc2ccc(C(=O)OC)cc2c1=O (stereo not drawn) | -21.42%
33 | CCn1ccnc1C1CCN(C(=O)C(O)c2ccc(OC)cc2)CC1 (stereo not drawn) | 13.84%
34 | COc1ncccc1NC(=O)N(C1CC1)C(C)C(C)C (stereo not drawn) | 116%
35 | COc1cccc(-c2n[nH]c3c2CN(C(=O)c2cc(C)n(C)n2)CC3)c1 | -0.6407%
36 | Cc1nonc1OCCNc1ncnc2sc3c(c12)CCNC3 | -7.187%
37 | Cc1nc(C)n(CC2CCCN2c2ncnc3ccsc23)n1 (stereo not drawn) | 106.3%
38 | COc1ccc2c(c1)CCCN(C(=O)NCC1CCCO1)C2 (stereo not drawn) | 114.2%
39 | CN(C)[C@@H]1CCN(S(=O)(=O)c2cn(C)cn2)[C@H]1Cc1cccnc1.O=C(O)C(F)(F)F.O=C(O)C(F)(F)F.O=C(O)C(F)(F)F | 0.7375%
40 | O=C(CCC(=O)N1CCC(c2noc3cc(F)ccc23)CC1)NC1CC1 | 145.4%
41 | COCc1nc(Cn2ncn3cccc3c2=O)no1 | 10.93%
42 | Cc1ccc(N2CCCC(NCCCS(C)(=O)=O)C2)nn1 (stereo not drawn) | 0.9171%
43 | Cn1cccc1C(=O)N1CC[C@H]2[C@@H]1CCC(=O)N2CC1CC1 | -7.905%
44 | Cc1cccc(N2CCc3ncc(CNS(C)(=O)=O)n3CC2)n1.O=C(O)C(F)(F)F | 88.7%
45 | Cc1cc(NC(=O)N2CCN(c3nc(C)c(C)s3)CC2)no1 | -7.587%
46 | CNC(=O)c1ccc(CN(C(=O)c2scnc2C)C2CC2)cc1 | 4.078%
47 | Cc1nc2ncc3c(=O)n(C)ccc3n2n1 | 126.9%
48 | Cc1nc(C)n(CC2CN(CCCOc3ccccc3C)CCO2)n1 (stereo not drawn) | -2.427%
49 | Cc1noc(C(C)N2CCN(CCc3ccncc3)CC2)n1 (stereo not drawn) | -4.658%
50 | O=C(O)C(F)(F)F.O=C(O)C(F)(F)F.c1cncc(C2COC3(CCN(CC4CC4)CC3)C2)c1 (stereo not drawn) | 1.552%
51 | CCCN(CC(=O)N(C)C)C(=O)c1ccc(-c2nc(C)cs2)cc1 | 106.6%
52 | CN(C)c1nc(-c2ccncc2)nc2c1CCN(C(=O)[C@H](N)CO)C2 | 12.11%

Row | SMILES | Percent Effect
53 | O=C(c1cn2ccsc2n1)N1CCOCC(O)(CN2CCCC2)C1 (stereo not drawn) | 6.26%
54 | NC(=O)c1nnn(-c2ccc(Br)cc2)n1 | 2.849%
55 | COc1ccc(CCNC(C)c2ccc3[nH]c(=O)[nH]c3c2)cc1OC (stereo not drawn) | 106.6%
56 | O=S(=O)(Nc1ccc(N2CCOCC2)cn1)c1cccc(F)c1 | 2.193%
57 | CS(=O)(=O)N1CCOC2(CCN(c3ncccn3)CC2)c2ccccc21 | -2.489%
58 | CCc1nccc(CN2CCCC(CNC(=O)c3ccccn3)C2)n1 (stereo not drawn) | -4.435%
59 | CCn1ccnc1CN(C)Cc1nc(Cc2cccc(F)c2)no1 | 17.71%
60 | COc1ccc(CN2CCO[C@H]3CN(C4CCC4)CC[C@H]3C2=O)cc1.O=C(O)C(F)(F)F | -4.57%
61 | COCc1ncc(CN2CC[C@@](C)(O)[C@@H](Cc3ccccc3)C2)cn1 | -1.853%
62 | COc1ccc(-c2csc(N)c2C#N)cc1OC | -8.208%
63 | Cc1nccn1-c1ccc(C(C)NCCc2ccccn2)cc1 (stereo not drawn) | 8.244%
64 | Clc1ccccc1OC1CN(CC2CCOC2)C1 (stereo not drawn) | -8.991%
65 | COCCCn1ccc(NC2CCSCC2)n1 | -2.987%
66 | CN1CCN(c2cc(N3CCCC3CO)ncn2)Cc2ccccc21 (stereo not drawn) | 10.62%
67 | CCc1n[nH]c(C2CN(C(=O)c3ccc4c(c3)CCC4)CCO2)n1 (stereo not drawn) | 79.95%
68 | COC(=O)C(C)(C)C(C)(C)NC(=O)Nc1nnc(-c2ccccn2)s1 | -11.99%
69 | O=C1CC2(CCN(Cc3ccc4cccc(O)c4n3)CC2)CN1 | -6.934%
70 | Cc1nc(C)n(CC2CCCN(CCOc3cccc(F)c3)C2)n1 (stereo not drawn) | 75.5%
71 | CC(C)c1cc(C(=O)N2C[C@H]3CC[C@@H]2CN(Cc2ccccn2)C3)no1 | -1.053%
72 | CCCN1CCCC2(CCN(C(=O)CCCn3cncn3)C2)C1=O (stereo not drawn) | -10.51%
73 | CC(C)Cc1ncc2c(n1)CN(c1nccc(NC(C)C)n1)C2 | -6.813%
74 | CN1C(=O)CC(C(=O)O)C12CCN(Cc1ccc(Cl)c(F)c1)CC2 (stereo not drawn) | -9.63%
75 | c1cnc(N2CCCC(c3csc(Nc4cnccn4)n3)C2)nc1 (stereo not drawn) | 106%
76 | Cn1ccnc1CN1CCC2(CC(=O)N(c3cccc(F)c3)C2)C1.O=C(O)C(F)(F)F (stereo not drawn) | 10.35%
77 | CCN1CCN(C(=O)c2scnc2C)CC1 | 114.5%
78 | CCn1cc2c(n1)C(COCC1CC1)CN(C(=O)c1ccco1)C2 (stereo not drawn) | 0.7054%

Row | SMILES | Percent Effect
79 | Cc1cc(C)n(C2CCN(S(=O)(=O)N3CCOCC3)CC2)n1 | 108%
80 | Cc1ccc(CN2CC[C@H]3OCC[C@@]3(C(=O)N3CCCO3)C2)s1 | 100.6%
81 | CC1(C)CN(CC(F)(F)F)CCN1CC(=O)NC1CC1 | -2.584%
82 | CC1=NN(c2ccc(C(=O)N3CCCC(n4ccnc4)C3)cc2)CC1 (stereo not drawn) | -6.024%
83 | CNC(=O)N1CC[C@@H]2CN(Cc3cccc(Cl)c3)S(=O)(=O)[C@@H]2CC1 | -6.007%
84 | O=c1c(-c2ccnc(N3CCCC[C@@H]3CO)n2)cnc2sccn12 | 125.6%
85 | Cc1ccc(N2CCC(c3[nH]ncc3Cc3ccccc3)CC2)nn1 | 27.05%
86 | CC(C)(C)n1ncc2c(=O)n(CC(=O)NCc3ccccc3Cl)cnc21 | 3.164%
87 | c1cc(-c2noc(CN3CCc4c(ncn4C4CC4)C3)n2)cs1 | 0.1339%
88 | CN(Cc1ccc2c(c1)OCO2)Cc1nc(Cc2ccccc2)no1 | -7.147%
89 | Cc1[nH]/c(=N\C(=O)c2csc(NCC(C)C)n2)sc1C | 1.657%
90 | Cc1ccc(NC2CCN(C(=O)c3ccnc(N(C)C)c3)CC2)nn1 | 106.8%
91 | Cc1ccc(CN(Cc2cc(=O)n3cccc(C)c3n2)C(C)C)o1 | 2.311%
92 | Cc1cccc(N2CC[C@@H]3[C@@H](CO[C@H]3CNS(C)(=O)=O)C2)n1 | -14.44%
93 | CSc1ccc(NC(=O)COCc2ccccc2)nc1 | -20.64%
94 | Cc1nc(C(=O)N2CCc3[nH]nc(Nc4ccccc4)c3C2)co1 | 140.3%
95 | O=C(CSc1ccc2c(c1)OCCO2)NS(=O)(=O)c1ccccc1Cl | -4.158%
96 | CN(C)[C@@H]1CCN(c2ncc(F)cn2)[C@H]1Cc1ccccc1.O=C(O)C(F)(F)F.O=C(O)C(F)(F)F | 3.414%
97 | CCOCc1ncn2c1CN(S(=O)(=O)c1ccc(OC)cc1)CC2 | 3.877%
98 | Cc1nc(CN2C(=O)COC3(CCN(CC4CC4)CC3)C2C)cs1.O=C(O)C(F)(F)F (stereo not drawn) | 98.79%
99 | O=C(c1ncn2c1CNS(=O)(=O)c1ccccc1-2)N1CCCCC1 | -12.5%
100 | Cc1cnn(CC2CCCN2CC(=O)Nc2cc(C(C)C)no2)c1 (stereo not drawn) | 129.6%
101 | CCCc1nc(CN2CCCC(Cn3cncn3)C2)no1 (stereo not drawn) | 15.71%
102 | CN1CCOC(CNC(=O)CCCOCCc2ccccc2)C1 (stereo not drawn) | -8.698%
103 | Cc1nnc(NC(=O)CN2CCCC2c2noc(C3CC3)n2)s1 (stereo not drawn) | -18.02%
